These results are taken from PubChem BioAssay.

In general, inhibition refers to the relative decrease from the control value, in per cent.

Activity calls are given as the source filed them. Unless noted, how the calls were made is not given here.

Tested on in one assay: not listed separately
As to the kind of experiment: HepG2 cytotoxicity, primary screen, cytotoxicity control for P. falciparum antimalarial project, cell-based, ATP luminescence (AID 2303;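 active means inhibition above 50%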;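 further: 0% = DMSO wells and 100% = digitonin-killed cells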). Conditions: HepG2 viability, 24-48 h, at 10 µM, stronger effect = higher value.
Consider `CCCCOc1ccc(CNCCCCCCNCc2ccc(OCCCC)c3ccccc23)c2ccccc12`, for which the inhibition was 100% (active).
With `O=C(Nc1ccc(-c2nc3ccccc3[nH]2)cc1)c1cccc(S(=O)(=O)N2CCOCC2)c1`, the inhibition was 6% (inactive).
`COc1ccc(NC(=O)[C@H](CC(C)C)Nc2cc(C)nc(NCCc3cccs3)n2)cc1`: the inhibition is 5% (inactive).
In the case of `O=C(NCCCCCCNCc1ccc(-c2ccccc2)cc1)Nc1ccc(Cl)c(Cl)c1`, the inhibition is 14% (inactive).
With `O=C(Nc1ccc(-c2ccccc2)cc1)Nc1cccc(Cn2nc(Cl)c(N3CCNCC3)cc2=O)c1`, the inhibition was 15% (inactive).
As for `COc1cccc(C2CCN(CCN3CCC(NC(=O)c4ccc(-c5ccc(Cl)cc5)cc4)CC3)CC2)c1`, the inhibition is 31% (inactive).
As to `COc1ccc2nc(-c3cccc(C)n3)nc(Nc3ccncc3)c2c1`, the inhibition was -1% (inactive).
For `Cc1nc2c(c(C)nn2C(C)(C)C)c(C)c1CCC(=O)Nc1ccc(CN2CCCC2)cc1`, the inhibition is 1% (inactive).
For `CCCSc1nc2c(c(=O)n1Cc1ccco1)C1(CCCCC1)Cc1ccccc1-2`, the inhibition is -1% (inactive).
For `CN(C)CCOc1cc(NC(=O)Nc2ccc3c(c2)CCCC3=O)ccc1I`, the inhibition is 29% (inactive).
Still for that read-out and setting: in the case of `Nc1c2ccccc2nc2ccc(-c3ccccc3)cc12` it was 100% (active); in that of `CN1CCC(NCc2ccc(-c3cccc(S(=O)(=O)NCCc4ccccn4)c3)cc2)CC1`, 42% (inactive); in that of `Cc1ccc2sc(N(CCCn3ccnc3)C(=O)c3ccco3)nc2c1C`, 9% (inactive).
For the molecule `Cc1ccc(-c2cc3nc4c(c(NCCCn5ccnc5)n3n2)CCC4)cc1`, the inhibition was 22% (inactive).
For the molecule `O=S(=O)(c1ccccc1)C1CC1`, the inhibition is -3% (inactive).
Consider `CCCCCCc1ncc(-c2cc3cc(O)c(-c4ccccc4)cc3oc2=O)s1`, for which the inhibition is 4% (inactive).
With `Cc1cc(N[C@@H](Cc2ccccc2)C(=O)NCCc2ccccc2)nc(NCCc2cccs2)n1`, the inhibition was 12% (inactive).
On to `COc1ccc(Nc2nccc(N3CCC(NC(=O)Nc4cccc(C(C)=O)c4)C3)n2)cc1` (stereo not given), for which the inhibition is 29% (inactive).
As to `O=C(Nc1ccc(Cl)c(Cl)c1)C1CCC(=O)N1[C@@H](Cc1ccccc1)C(=O)NCCc1ccc(Cl)cc1` (stereo not given in full), the inhibition was 3% (inactive).
With `CC(C)(C)OC(=O)/C=C(\C(=O)OCc1ccc([N+](=O)[O-])cc1)c1csc(NC(c2ccccc2)(c2ccccc2)c2ccccc2)n1`, the inhibition is 2% (inactive).
As for `COC(=O)c1sc(-c2ccc(Cl)cc2)cc1N(CCCN1CCC(N2CCCCC2)CC1)S(=O)(=O)c1ccc(C)cc1`, the inhibition is 25% (inactive).
In the case of `CN1C(=C2SC(=Nc3ccc4ncccc4c3)N(Cc3ccccc3)C2=O)Sc2ccc(Cl)cc21`, the inhibition was 4% (inactive).
Turning to `N#Cc1cccc(NC(=O)NC2CCN(CCCCCNC(=O)[C@@H]3C[C@H]3c3ccc(Cl)c(Cl)c3)CC2)c1`, the inhibition is 36% (inactive).
On to `CC(C)(C)COc1ccc2c(N)n[nH]c2c1`, for which the inhibition is 31% (inactive).
`COc1cc(NC2CCCC(NCc3cn(S(=O)(=O)c4ccccc4)c4ccccc34)C2)nc2ccccc12` (stereo not given): the inhibition was 4% (inactive).
Regarding `CN(C)CCNC(=O)c1cc2c(-c3ccc(Cl)cc3)nn(C)c2s1`, the inhibition is 18% (inactive).
As for `O=[N+]([O-])c1ccc(Oc2ccccc2CNCC2CCN(CC3CCCCC3)CC2)cc1`, the inhibition was 40% (inactive).
In the case of `COc1cc2nc(NCCc3ccccc3)nc(N(C)Cc3ccccc3)c2cc1OC`, the inhibition was 31% (inactive).
With `COc1ccc2nc(C)cc(NN=Cc3ccc(Cl)cc3)c2c1`, the inhibition was 2% (inactive).
`CN(C)CCOc1ccc(NC(=O)Nc2ccnc3c(Br)cccc23)cc1Cl`: the inhibition was 10% (inactive).
Regarding `COc1cc(-c2nc(-c3ccccc3)c(-c3ccc(C(=O)c4ccc(F)cc4)cc3)[nH]2)cc(OC)c1O`, the inhibition was 0% (inactive).
Still for that read-out and setting: then `O=C(/C=C/c1ccc(Cl)c(Cl)c1)NCCCCCN1CCC(c2[nH]nc(-c3ccccc3)c2Br)CC1`, with 100% (active); and `c1ccc(CN2CCN(c3cc(-c4cncc(-c5ccccc5)c4)nc(-c4ccccc4)n3)CC2)cc1`, with 9% (inactive).
With `Cc1ccc(-n2cc(CNCCc3ncc(C)[nH]3)c(-c3ccc(F)cc3)n2)cc1`, the inhibition is 15% (inactive).
On to `Cc1cc(C(=O)Nc2ccc(C)c(-c3nc(N(C(=O)c4ccc(F)c(C)c4)C4CCNCC4)nc4c3ccc(=O)n4-c3c(F)cccc3F)c2)ccc1F`, for which the inhibition is 4% (inactive).
As to `CCC(O)(C#Cc1c(C)nc(N)nc1N)CC`, the inhibition was 63% (active).
Same read-out and setting: then `COc1ccc(CC(=O)NC2CCN(c3ccnc4cc(Cl)ccc34)C2)cc1` (stereo not given), with -1% (inactive).
Still for that read-out and setting: then `O=C(Nc1ccc(Cl)cc1)N[C@H]1CCN(Cc2ccc(OCCCN3CCCCC3)cc2)C1`, with 29% (inactive); and `O=C(C=Cc1ccc(-c2nc3ccccc3[nH]2)cc1)NC1CCN(Cc2ccccc2)CC1`, with 15% (inactive); and `Nc1c2c(nc3ccc(C(=O)Nc4ccccc4)cc13)CCCC2`, with 20% (inactive).

The target in a further assay is L-lactate dehydrogenase (Plasmodium falciparum (isolate CDC / Honduras)) (UniProt Q27743). The assay can be described thus: PfLDH activity inhibition – cell lysate, 3D7 strain, counter-screen for P. falciparum growth inhibition project (AID 2304).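 Further: 0% = vehicle and 100% = reference inhibitor.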 Particulars: P. falciparum 3D7 crude extract, LDH APAD/NBT absorbance; at 2 µM; stronger effect = higher value. Background: A counterscreen serves to expose hits that act by an unwanted route or on another target.
L-lactate dehydrogenase (Plasmodium falciparum (isolate CDC / Honduras)), sequence (Q27743 whole entry, looked up): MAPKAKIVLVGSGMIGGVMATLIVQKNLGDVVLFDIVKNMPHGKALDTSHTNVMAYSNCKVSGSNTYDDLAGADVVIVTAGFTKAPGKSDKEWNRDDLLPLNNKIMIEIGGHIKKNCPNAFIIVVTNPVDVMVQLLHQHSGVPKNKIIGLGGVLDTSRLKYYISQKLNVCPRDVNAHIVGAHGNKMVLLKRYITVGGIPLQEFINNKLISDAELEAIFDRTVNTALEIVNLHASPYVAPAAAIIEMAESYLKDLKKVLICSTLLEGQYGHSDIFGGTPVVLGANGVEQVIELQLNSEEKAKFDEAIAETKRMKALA
With `CCCCOc1ccc(CNCCCCCCNCc2ccc(OCCCC)c3ccccc23)c2ccccc12`, the inhibition was 2% (inactive).
For `O=C(Nc1ccc(-c2nc3ccccc3[nH]2)cc1)c1cccc(S(=O)(=O)N2CCOCC2)c1`, the inhibition is -5% (inactive).
As for `COc1ccc(NC(=O)[C@H](CC(C)C)Nc2cc(C)nc(NCCc3cccs3)n2)cc1`, the inhibition was 4% (inactive).
As for `O=C(NCCCCCCNCc1ccc(-c2ccccc2)cc1)Nc1ccc(Cl)c(Cl)c1`, the inhibition is -1% (inactive).
Regarding `O=C(Nc1ccc(-c2ccccc2)cc1)Nc1cccc(Cn2nc(Cl)c(N3CCNCC3)cc2=O)c1`, the inhibition was -2% (inactive).
`COc1cccc(C2CCN(CCN3CCC(NC(=O)c4ccc(-c5ccc(Cl)cc5)cc4)CC3)CC2)c1`: the inhibition was -12% (inactive).
`COc1ccc2nc(-c3cccc(C)n3)nc(Nc3ccncc3)c2c1`: the inhibition is -3% (inactive).
Regarding `Cc1nc2c(c(C)nn2C(C)(C)C)c(C)c1CCC(=O)Nc1ccc(CN2CCCC2)cc1`, the inhibition is 0% (inactive).
Same read-out and setting: then `CCCSc1nc2c(c(=O)n1Cc1ccco1)C1(CCCCC1)Cc1ccccc1-2`, with 0% (inactive); and `CN(C)CCOc1cc(NC(=O)Nc2ccc3c(c2)CCCC3=O)ccc1I`, with -5% (inactive).
Still for that read-out and setting: then `Nc1c2ccccc2nc2ccc(-c3ccccc3)cc12`, with 2% (inactive); and `CN1CCC(NCc2ccc(-c3cccc(S(=O)(=O)NCCc4ccccn4)c3)cc2)CC1`, with -1% (inactive); and `Cc1ccc2sc(N(CCCn3ccnc3)C(=O)c3ccco3)nc2c1C`, with -2% (inactive).
On to `Cc1ccc(-c2cc3nc4c(c(NCCCn5ccnc5)n3n2)CCC4)cc1`, for which the inhibition was -2% (inactive).
In the case of `O=S(=O)(c1ccccc1)C1CC1`, the inhibition is 7% (inactive).
As to `CCCCCCc1ncc(-c2cc3cc(O)c(-c4ccccc4)cc3oc2=O)s1`, the inhibition is -8% (inactive).
For `Cc1cc(N[C@@H](Cc2ccccc2)C(=O)NCCc2ccccc2)nc(NCCc2cccs2)n1`, the inhibition was 4% (inactive).
For the molecule `COc1ccc(Nc2nccc(N3CCC(NC(=O)Nc4cccc(C(C)=O)c4)C3)n2)cc1` (stereo not given), the inhibition was -11% (inactive).
Still for that read-out and setting: in the case of `O=C(Nc1ccc(Cl)c(Cl)c1)C1CCC(=O)N1[C@@H](Cc1ccccc1)C(=O)NCCc1ccc(Cl)cc1` (stereo not given in full) it was 0% (inactive).
As for `CC(C)(C)OC(=O)/C=C(\C(=O)OCc1ccc([N+](=O)[O-])cc1)c1csc(NC(c2ccccc2)(c2ccccc2)c2ccccc2)n1`, the inhibition was 3% (inactive).
Still for that read-out and setting: in the case of `COC(=O)c1sc(-c2ccc(Cl)cc2)cc1N(CCCN1CCC(N2CCCCC2)CC1)S(=O)(=O)c1ccc(C)cc1` it was -2% (inactive); in that of `CN1C(=C2SC(=Nc3ccc4ncccc4c3)N(Cc3ccccc3)C2=O)Sc2ccc(Cl)cc21`, -2% (inactive).
For `N#Cc1cccc(NC(=O)NC2CCN(CCCCCNC(=O)[C@@H]3C[C@H]3c3ccc(Cl)c(Cl)c3)CC2)c1`, the inhibition was 3% (inactive).
Same read-out and setting: in the case of `CC(C)(C)COc1ccc2c(N)n[nH]c2c1` it was 4% (inactive).
Consider `COc1cc(NC2CCCC(NCc3cn(S(=O)(=O)c4ccccc4)c4ccccc34)C2)nc2ccccc12` (stereo not given), for which the inhibition was 2% (inactive).
As for `CN(C)CCNC(=O)c1cc2c(-c3ccc(Cl)cc3)nn(C)c2s1`, the inhibition is -1% (inactive).
With `O=[N+]([O-])c1ccc(Oc2ccccc2CNCC2CCN(CC3CCCCC3)CC2)cc1`, the inhibition was -2% (inactive).
As for `COc1cc2nc(NCCc3ccccc3)nc(N(C)Cc3ccccc3)c2cc1OC`, the inhibition was -6% (inactive).
Take `COc1ccc2nc(C)cc(NN=Cc3ccc(Cl)cc3)c2c1`: the inhibition was 3% (inactive).
Still for that read-out and setting: in the case of `CN(C)CCOc1ccc(NC(=O)Nc2ccnc3c(Br)cccc23)cc1Cl` it was 0% (inactive); in that of `COc1cc(-c2nc(-c3ccccc3)c(-c3ccc(C(=O)c4ccc(F)cc4)cc3)[nH]2)cc(OC)c1O`, -3% (inactive).
On to `O=C(/C=C/c1ccc(Cl)c(Cl)c1)NCCCCCN1CCC(c2[nH]nc(-c3ccccc3)c2Br)CC1`, for which the inhibition was 1% (inactive).
Consider `c1ccc(CN2CCN(c3cc(-c4cncc(-c5ccccc5)c4)nc(-c4ccccc4)n3)CC2)cc1`, for which the inhibition was 0% (inactive).
Regarding `Cc1ccc(-n2cc(CNCCc3ncc(C)[nH]3)c(-c3ccc(F)cc3)n2)cc1`, the inhibition was -2% (inactive).
Turning to `Cc1cc(C(=O)Nc2ccc(C)c(-c3nc(N(C(=O)c4ccc(F)c(C)c4)C4CCNCC4)nc4c3ccc(=O)n4-c3c(F)cccc3F)c2)ccc1F`, the inhibition was -3% (inactive).
As for `CCC(O)(C#Cc1c(C)nc(N)nc1N)CC`, the inhibition is 2% (inactive).
Consider `COc1ccc(CC(=O)NC2CCN(c3ccnc4cc(Cl)ccc34)C2)cc1` (stereo not given), for which the inhibition is -8% (inactive).
Same read-out and setting: in the case of `O=C(Nc1ccc(Cl)cc1)N[C@H]1CCN(Cc2ccc(OCCCN3CCCCC3)cc2)C1` it was -2% (inactive).
For `O=C(C=Cc1ccc(-c2nc3ccccc3[nH]2)cc1)NC1CCN(Cc2ccccc2)CC1`, the inhibition was 3% (inactive).
Turning to `Nc1c2c(nc3ccc(C(=O)Nc4ccccc4)cc13)CCCC2`, the inhibition is -3% (inactive).
